Results published in the supplement of paper PMC10849652.
About 8,800 targets were measured; listed, in parts, are those with a hit and a random draw of the rest. About 0.5% of all pairs of compound and target were hits.

Each target was assayed with C=CC(=O)N1CCC[C@@H](n2nc(-c3ccc(Oc4ccccc4)cc3)c3c(N)ncnc32)C1 [ibrutinib] (assay: log2 fold change, soluble protein after heating vs DMSO (PISA); higher = thermal stabilisation; K562 lysate, 10 uM; active = over 0.2 and 3.5 SD of the protein, either way, in both replicates (recomputed)).
Procedure, shortened: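 K562 pellets were dounce-homogenised in PBS pH 7.4 with 1 mM MgCl2, and the crude extract at 1 mg/mL protein was treated with 10 μM compound for 30 min. Aliquots were heated for 3 min across 48°C-58°C, pooled, and brought to 0.5% NP-40 at 4°C; soluble protein was the supernatant after 21,000xg for 90 min. Soluble protein was quantified by TMTpro 16plex LC-MS/MS with channel sums equalised, and reported as log2 fold change in thermal stability against DMSO controls, with values from duplicates.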

UniProt P31949, sequence (P31949 whole entry, looked up): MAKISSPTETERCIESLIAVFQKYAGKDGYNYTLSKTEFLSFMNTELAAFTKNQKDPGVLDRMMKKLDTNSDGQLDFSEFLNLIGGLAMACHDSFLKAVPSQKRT
UniProt Q9Y3Z3, sequence (Q9Y3Z3 whole entry, looked up): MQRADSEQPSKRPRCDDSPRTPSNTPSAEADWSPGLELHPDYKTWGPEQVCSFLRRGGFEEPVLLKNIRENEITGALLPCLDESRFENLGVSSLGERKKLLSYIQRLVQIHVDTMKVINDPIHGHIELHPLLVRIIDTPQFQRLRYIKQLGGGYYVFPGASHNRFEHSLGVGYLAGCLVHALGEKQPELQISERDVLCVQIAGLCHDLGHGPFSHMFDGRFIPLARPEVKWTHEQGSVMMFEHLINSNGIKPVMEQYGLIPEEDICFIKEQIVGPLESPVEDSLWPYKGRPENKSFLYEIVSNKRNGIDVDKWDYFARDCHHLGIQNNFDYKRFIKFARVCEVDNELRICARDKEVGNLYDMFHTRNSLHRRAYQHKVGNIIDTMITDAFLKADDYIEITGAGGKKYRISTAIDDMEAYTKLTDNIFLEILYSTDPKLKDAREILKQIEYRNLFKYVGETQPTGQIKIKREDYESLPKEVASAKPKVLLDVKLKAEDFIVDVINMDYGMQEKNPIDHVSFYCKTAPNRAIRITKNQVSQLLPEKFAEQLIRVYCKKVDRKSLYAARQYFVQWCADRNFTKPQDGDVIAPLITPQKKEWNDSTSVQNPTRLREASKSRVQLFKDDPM
UniProt Q6UVJ0, sequence (Q6UVJ0 whole entry, looked up): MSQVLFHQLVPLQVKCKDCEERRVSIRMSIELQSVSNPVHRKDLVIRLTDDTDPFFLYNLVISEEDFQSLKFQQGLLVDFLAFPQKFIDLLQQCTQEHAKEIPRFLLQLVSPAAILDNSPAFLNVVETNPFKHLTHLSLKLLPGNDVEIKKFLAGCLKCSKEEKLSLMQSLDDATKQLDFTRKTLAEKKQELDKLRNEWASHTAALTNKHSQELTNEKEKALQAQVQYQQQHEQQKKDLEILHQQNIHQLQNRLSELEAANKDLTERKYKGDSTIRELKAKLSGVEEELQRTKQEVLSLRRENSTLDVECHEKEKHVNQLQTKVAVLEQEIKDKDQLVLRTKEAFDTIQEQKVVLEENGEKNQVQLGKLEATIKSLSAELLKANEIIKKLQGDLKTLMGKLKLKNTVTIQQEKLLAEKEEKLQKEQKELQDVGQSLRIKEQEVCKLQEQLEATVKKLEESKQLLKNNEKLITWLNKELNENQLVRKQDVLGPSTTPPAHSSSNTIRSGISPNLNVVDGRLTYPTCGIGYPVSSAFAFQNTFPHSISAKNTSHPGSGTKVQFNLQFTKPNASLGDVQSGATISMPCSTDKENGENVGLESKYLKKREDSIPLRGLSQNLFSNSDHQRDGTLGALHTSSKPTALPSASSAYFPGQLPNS
UniProt Q02094, sequence (Q02094 whole entry, looked up): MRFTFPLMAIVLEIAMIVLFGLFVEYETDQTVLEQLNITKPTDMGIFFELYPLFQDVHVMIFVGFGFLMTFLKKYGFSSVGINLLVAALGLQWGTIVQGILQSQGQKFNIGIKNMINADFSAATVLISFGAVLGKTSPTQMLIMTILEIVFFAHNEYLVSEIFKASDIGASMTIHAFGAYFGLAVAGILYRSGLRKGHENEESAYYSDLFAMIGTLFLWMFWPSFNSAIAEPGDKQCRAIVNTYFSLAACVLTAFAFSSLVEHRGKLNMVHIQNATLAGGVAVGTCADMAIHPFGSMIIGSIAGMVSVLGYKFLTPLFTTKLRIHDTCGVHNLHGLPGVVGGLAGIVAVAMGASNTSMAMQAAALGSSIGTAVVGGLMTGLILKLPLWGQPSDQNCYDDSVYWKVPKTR
UniProt P23921, sequence (P23921 whole entry, looked up): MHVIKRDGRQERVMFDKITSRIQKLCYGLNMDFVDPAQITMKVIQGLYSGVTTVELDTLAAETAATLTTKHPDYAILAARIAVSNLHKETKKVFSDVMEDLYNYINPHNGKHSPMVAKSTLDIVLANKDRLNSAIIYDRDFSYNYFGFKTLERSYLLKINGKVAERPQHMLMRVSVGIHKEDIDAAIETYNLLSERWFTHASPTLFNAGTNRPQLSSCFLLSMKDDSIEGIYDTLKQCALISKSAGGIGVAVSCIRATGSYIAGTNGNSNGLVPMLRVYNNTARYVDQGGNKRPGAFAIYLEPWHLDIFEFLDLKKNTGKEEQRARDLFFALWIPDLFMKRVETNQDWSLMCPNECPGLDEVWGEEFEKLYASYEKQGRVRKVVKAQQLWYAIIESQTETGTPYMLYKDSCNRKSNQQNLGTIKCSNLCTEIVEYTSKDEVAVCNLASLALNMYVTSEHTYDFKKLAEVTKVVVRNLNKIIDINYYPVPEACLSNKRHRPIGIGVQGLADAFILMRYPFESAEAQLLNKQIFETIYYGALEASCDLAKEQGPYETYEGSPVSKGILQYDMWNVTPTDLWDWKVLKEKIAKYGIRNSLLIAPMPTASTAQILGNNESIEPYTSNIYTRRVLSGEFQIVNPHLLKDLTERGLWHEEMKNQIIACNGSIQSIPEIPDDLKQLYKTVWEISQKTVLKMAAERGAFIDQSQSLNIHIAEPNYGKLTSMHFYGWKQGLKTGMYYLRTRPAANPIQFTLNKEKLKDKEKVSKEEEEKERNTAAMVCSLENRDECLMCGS
UniProt Q8WWV3, sequence (Q8WWV3 whole entry, looked up): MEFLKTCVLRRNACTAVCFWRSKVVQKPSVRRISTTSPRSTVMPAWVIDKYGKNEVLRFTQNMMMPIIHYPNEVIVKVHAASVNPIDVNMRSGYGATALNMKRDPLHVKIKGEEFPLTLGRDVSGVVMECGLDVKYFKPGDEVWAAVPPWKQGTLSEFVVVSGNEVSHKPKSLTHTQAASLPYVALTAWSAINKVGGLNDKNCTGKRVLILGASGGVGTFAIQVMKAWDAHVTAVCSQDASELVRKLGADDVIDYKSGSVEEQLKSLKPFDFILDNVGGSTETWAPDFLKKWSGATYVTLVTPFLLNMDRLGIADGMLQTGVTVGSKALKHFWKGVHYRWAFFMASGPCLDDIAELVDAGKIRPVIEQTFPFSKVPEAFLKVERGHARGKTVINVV
UniProt Q4ADV7, sequence (Q4ADV7 whole entry, looked up): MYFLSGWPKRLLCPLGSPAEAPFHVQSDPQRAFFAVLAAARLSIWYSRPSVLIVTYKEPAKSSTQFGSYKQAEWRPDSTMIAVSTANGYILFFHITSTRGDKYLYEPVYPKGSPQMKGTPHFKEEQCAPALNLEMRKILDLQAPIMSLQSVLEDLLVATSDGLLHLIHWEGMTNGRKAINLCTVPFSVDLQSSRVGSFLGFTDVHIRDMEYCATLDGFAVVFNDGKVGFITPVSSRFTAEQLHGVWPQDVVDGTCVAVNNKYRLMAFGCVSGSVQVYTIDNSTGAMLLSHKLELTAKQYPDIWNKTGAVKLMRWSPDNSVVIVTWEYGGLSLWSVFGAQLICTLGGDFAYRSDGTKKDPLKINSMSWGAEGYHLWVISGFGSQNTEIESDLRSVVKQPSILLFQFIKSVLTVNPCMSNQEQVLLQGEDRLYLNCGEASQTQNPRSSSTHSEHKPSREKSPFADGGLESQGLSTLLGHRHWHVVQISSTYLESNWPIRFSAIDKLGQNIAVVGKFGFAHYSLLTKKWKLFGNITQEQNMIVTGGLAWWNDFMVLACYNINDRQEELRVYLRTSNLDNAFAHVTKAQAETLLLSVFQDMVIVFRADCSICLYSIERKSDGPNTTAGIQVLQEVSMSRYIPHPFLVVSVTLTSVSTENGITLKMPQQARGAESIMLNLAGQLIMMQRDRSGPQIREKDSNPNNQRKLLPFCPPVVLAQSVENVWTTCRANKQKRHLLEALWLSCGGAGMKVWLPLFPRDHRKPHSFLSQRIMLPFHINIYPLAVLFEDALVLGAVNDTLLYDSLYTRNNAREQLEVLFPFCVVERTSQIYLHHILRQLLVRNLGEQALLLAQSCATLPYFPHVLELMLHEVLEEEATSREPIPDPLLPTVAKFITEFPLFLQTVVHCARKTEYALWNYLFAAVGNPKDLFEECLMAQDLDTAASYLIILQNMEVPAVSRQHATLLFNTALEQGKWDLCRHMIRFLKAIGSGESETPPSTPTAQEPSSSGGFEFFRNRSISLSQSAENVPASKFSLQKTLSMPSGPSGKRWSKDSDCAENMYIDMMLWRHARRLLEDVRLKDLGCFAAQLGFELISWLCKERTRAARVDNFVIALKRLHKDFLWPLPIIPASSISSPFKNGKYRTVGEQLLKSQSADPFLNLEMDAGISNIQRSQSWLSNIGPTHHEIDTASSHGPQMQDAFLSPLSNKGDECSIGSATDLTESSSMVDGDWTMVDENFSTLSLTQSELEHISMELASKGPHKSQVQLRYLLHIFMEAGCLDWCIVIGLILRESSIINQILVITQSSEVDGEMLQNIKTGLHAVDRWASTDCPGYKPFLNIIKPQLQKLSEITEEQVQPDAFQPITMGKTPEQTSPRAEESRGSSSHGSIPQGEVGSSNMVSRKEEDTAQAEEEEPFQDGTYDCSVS
UniProt Q9P0P0, sequence (Q9P0P0 whole entry, looked up): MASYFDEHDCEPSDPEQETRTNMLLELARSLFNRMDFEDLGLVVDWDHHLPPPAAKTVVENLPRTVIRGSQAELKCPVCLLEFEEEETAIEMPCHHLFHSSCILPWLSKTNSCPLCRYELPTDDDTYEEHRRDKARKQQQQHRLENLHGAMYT
UniProt Q9Y6B6, sequence (Q9Y6B6 whole entry, looked up): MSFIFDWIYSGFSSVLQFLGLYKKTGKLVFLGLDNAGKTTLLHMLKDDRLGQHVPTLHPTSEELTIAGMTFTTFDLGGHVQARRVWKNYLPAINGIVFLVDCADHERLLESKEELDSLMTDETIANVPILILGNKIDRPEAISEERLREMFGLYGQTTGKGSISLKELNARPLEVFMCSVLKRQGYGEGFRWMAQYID
UniProt Q9UL25, sequence (Q9UL25 whole entry, looked up): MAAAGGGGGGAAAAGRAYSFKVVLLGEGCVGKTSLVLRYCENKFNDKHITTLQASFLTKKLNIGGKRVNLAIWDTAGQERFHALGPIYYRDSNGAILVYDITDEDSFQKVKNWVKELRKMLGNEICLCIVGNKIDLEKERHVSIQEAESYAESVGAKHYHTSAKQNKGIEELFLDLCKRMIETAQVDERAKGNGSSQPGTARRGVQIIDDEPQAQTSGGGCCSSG

log2 fold change, inactive:
SERPINI1 (UniProt Q99574) 0.063
SASS6 (UniProt Q6UVJ0) -0.006
RPS6KB1 (UniProt P23443) 0.024
SAMHD1 (UniProt Q9Y3Z3) -0.009
S100A11 (UniProt P31949) -0.011
RTN4IP1 (UniProt Q8WWV3) 0.073
RIOK3 (UniProt O14730) -0.021
RAB6D (UniProt Q53S08) 0
RHAG (UniProt Q02094) 0.004
RIPK1 (UniProt Q13546) -0.02
RMC1 (UniProt Q96DM3) -0.004
RAB21 (UniProt Q9UL25) 0.026
RABEPK (UniProt Q7Z6M1) 0
SCO1 (UniProt O75880) 0.029
RINT1 (UniProt Q6NUQ1) 0.011
RDH14 (UniProt Q9HBH5) 0.017
RPL31 (UniProt P62899) -0.031
RAF1 isoform 2 (UniProt P04049) -0.046
RDX (UniProt P35241) -0.051
RPS4X (UniProt P62701) 0
RIC1 (UniProt Q4ADV7) -0.129
RRM1 (UniProt P23921) 0.025
RNF123 (UniProt Q5XPI4) 0.028
RNF181 (UniProt Q9P0P0) 0.043
RNF213, A0A0A0MTC1 0.015
RNF168 (UniProt Q8IYW5) 0.155
SAR1B (UniProt Q9Y6B6) 0.02
RFC2 (UniProt P35250) 0.009
SBF1 isoform 4 (UniProt O95248) 0.086
SERINC3 (UniProt Q13530) 0.06
RPS29 (UniProt P62273) 0.002
RPS26P11 (UniProt Q5JNZ5) -0.037
RFC5 (UniProt P40937) -0.038
